Assay outcomes: PubChem BioAssay, several laboratories
Mtb UGM inh = M. tuberculosis UGM enzyme inhibitors, primary screen, biochemical, fluorescence polarization, single point; UDP-galactopyranose mutase (Mycobacterium tuberculosis (strain ATCC 25618 / H37Rv)), …; AID 504406, 2011; inhibition, % at 10 µM; 320,000 compounds, 0.06% hits; purified UGM, fluorescence polarization probe displacement; in the data active means inhibition above about 10%, passing the limit was not always enough
Mtb FBA inh = Mtb FBA enzyme inhibitors, primary screen, biochemical, fluorescence, strain H37Rv; Fructose-bisphosphate aldolase (Mycobacterium tuberculosis (strain ATCC 25618 / H37Rv)), …; purified M. tuberculosis FBA, fluorescence read-out; inhibition, % at 1 µM; 360,000 compounds, 2.3% hits; AID 588726, 2011; in the data active means inhibition above about 27%;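 further: 0% = vehicle and 100% = reference inhibitor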
Target sequence (P9WQA3 whole entry, looked up): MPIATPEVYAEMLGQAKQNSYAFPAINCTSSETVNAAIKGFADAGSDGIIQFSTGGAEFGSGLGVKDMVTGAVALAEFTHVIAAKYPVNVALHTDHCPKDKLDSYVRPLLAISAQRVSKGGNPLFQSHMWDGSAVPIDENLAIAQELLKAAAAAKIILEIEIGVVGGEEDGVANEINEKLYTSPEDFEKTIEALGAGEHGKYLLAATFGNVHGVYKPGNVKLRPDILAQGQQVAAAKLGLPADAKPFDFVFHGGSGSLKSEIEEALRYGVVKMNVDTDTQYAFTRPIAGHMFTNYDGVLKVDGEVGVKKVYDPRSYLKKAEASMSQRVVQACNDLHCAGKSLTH
Rv3671c inh = Rv3671c serine protease inhibitors, primary screen, biochemical, fluorescence polarization, M. tuberculosis H37Rv. inhibition, % at 5.96 µM. 320,000 compounds, 0.048% hits. P9WHR9; in the data active means inhibition above about 38%;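 further: extracellular domain of Rv3671c used as enzyme; 0% = enzyme with DMSO and 100% = no enzyme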
GDH-TPI inh = GDH-TPI coupling enzyme inhibitors, primary screen, artefact control for M. tuberculosis FBA inhibitor project, biochemical, absorbance, full deck; GDH-TPI coupled enzyme counterscreen, NADH absorbance; inhibition, % at 4.8 µM; 360,000 compounds, 1.2% hits; in the data active means inhibition above about 30%;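 further: 0% = DMSO wells and 100% = wells lacking the enzyme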
Mtb bLac sens = beta-lactam sensitization of Mtb H37Rv, H37Rv. M. tuberculosis H37Rv growth with meropenem, percent inhibition. inhibition, % at 25 µM. 330,000 compounds, 0.27% hits; call rule not given here;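 further: growth measured after seven days incubation then overnight dye step; 0% = bacteria only wells and 100% = bacteria with antibiotic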
* marks the source's active call; other numbers are inactive results; / = not tested or not shown; + = active, no number. Compounds with a hit are over-represented: about 3.5% of the library has one in this group of screens.

SMILES	Mtb UGM inh	Mtb FBA inh	Rv3671c inh	GDH-TPI inh	Mtb bLac sens
CCC[C@H]1COCCS(=O)(=O)N1Cc1ccc(Br)cc1	0	/	-9	/	-3
Cc1cc(C)c(C(=O)/C=C/c2cccs2)c(=O)[nH]1	-1	-4	-1	16	2
COc1ccc(CC(=O)N/N=C/c2cc(Br)cs2)cc1OC	-2	3	4	5	99
CCOC(=O)[C@H]1[C@H]2COc3ccc(Cl)cc3[C@@H]2N2C(=O)CN(Cc3ccco3)C(=O)[C@@]12C	1	1	-3	8	-1
COc1ccc(-c2nnc(-c3ccc(N(C)C)cc3)o2)cc1	2	18	-10	22	50
COc1cccc2cc(C(=O)NCc3ccco3)c(=O)oc12	2	1	-3	12	47
COc1ccc(OC)c(S(=O)(=O)N2CCC(C(=O)N3CCCCCC3)CC2)c1	2	4	-3	17	0
COc1cc2cc(CN(CCCO)S(=O)(=O)c3ccccc3Cl)c(=O)[nH]c2cc1OC	3	19	1	-3	0
COc1ccc(-c2cc(=O)c3ccccc3[nH]2)cc1	1	12	-6	11	-5
CCc1ccc(-c2cc(C(=O)NCCCn3ccnc3)c3ccccc3n2)s1	-1	/	-6	/	85
O=[N+]([O-])c1cccc(-c2ccc(/C=N/NC(=S)Nc3ccccc3)o2)c1	-3	1	22	34*	77
COc1cccc(-c2cc(-c3cccnc3)nc(N)c2C#N)c1	-4	127*	-9	12	-5
Cn1cccc1/C=N\NC(=O)c1cncc(Br)c1	1	-1	-6	26	33
CC(=O)C1C2c3ccccc3OC1(C)N=c1s/c(=C/c3cnn(C)c3)c(=O)n12 (configuration not stated)	1	-4	0	38*	-10
COc1ccc(N2CCN(C(=O)Cc3ccc(S(=O)(=O)N4CCOCC4)s3)CC2)cc1	1	1	-3	4	-2
Cc1cc(C(=O)N/N=C/C=C/c2ccc([N+](=O)[O-])cc2)n[nH]1	1	1	6	41*	-4
c1coc(-c2nnc(-c3cccs3)o2)c1	0	150*	10	6	-20
N#Cc1ccc(Sc2nc3ccccc3[nH]2)cc1C#N	-2	-1	-3	-2	-3
Cc1cnc(C(=O)OCC(=O)c2ccc(-c3ccccc3)cc2)cn1	-1	3	-8	16	-12
O=S1c2ccccc2-c2ccccc21	/	1	/	-1	/
O=C(CC[C@H]1O[C@@H](n2ccc(=O)[nH]c2=O)[C@H](O)[C@@H]1O)NCc1ccccc1	/	0	/	/	/
COc1cccc(/C=N/Nc2ncnc3scc(-c4ccccc4)c23)c1OC	0	5	-2	41*	43
CC(=O)Oc1ccc(C2=NN(c3ccccc3)C(c3ccccc3)C2)cc1 (configuration not stated)	-2	129*	0	-3	15
Cc1nnc(Nc2ccc(S(N)(=O)=O)cc2)c2ccccc12	1	1	-3	34*	0
O=c1sc(/C=N/Nc2ccccc2)c(Cl)n1Cc1ccccc1	4	-1	-1	86*	1
SMILES	Mtb UGM inh	Mtb FBA inh	Rv3671c inh	GDH-TPI inh	Mtb bLac sens
COc1cc(Cn2c3ccc(NC(=O)CC(C)(C)C)cc3c(=O)n2C)ccc1F	/	178*	/	18	/
COc1ccccc1-c1c(C)oc2c(CN3CCOCC3)c(O)ccc2c1=O	-1	+	-5	9	-6
CCCN(C(=O)CSCc1c(C)noc1C)c1c(N)n(Cc2ccccc2)c(=O)[nH]c1=O	2	1	4	-7	-6
O=C(Nc1nccs1)C1CCCN1/C=C/C(=O)C(F)(F)F (configuration not stated)	6	2	6	35*	0
COC(=O)c1ccc(CN2CCN(C3CCCC3)C(CCO)C2)cc1 (configuration not stated)	0	-2	4	7	4
Cc1ccc(C)c(NC(=O)CN(C)C(=O)Cn2c(=O)oc3ccccc32)c1	0	-6	-1	-3	0
Cc1cccc(NC(=O)[C@@H]2CCCN2S(=O)(=O)c2ccc(Cl)cc2)c1	-1	1	2	4	-6
Cc1[nH]c2ccccc2c1/C=N/NC(=O)c1cc(C(C)C)[nH]n1	0	2	6	47*	-1
Cn1nnnc1SCC(=O)Nc1ncc(Cl)cc1Cl	0	-2	-1	-1	-5
Cc1cccc(C2=NN(c3ccccc3)[C@H](CO)[C@H]2c2ccccc2)c1	/	59*	/	-9	/
c1ccc(Cn2ccc(-c3cnc(-c4ccccc4)s3)n2)cc1	-2	182*	-9	18	73
CCOC(=O)c1cc(-c2ccccc2)nc2nc(N3CCCCC3)sc12	1	18	-6	-10	4
O=C(O)CCn1cc(/C=C\C(=O)c2ccc(Cl)cc2)c(-c2cccc(Br)c2)n1	1	1	-14	38*	0
CC(/C=N/NC(=O)Cc1cccn1C)=C\c1ccco1	2	-2	-2	40*	1
Cc1sc2ncnc(N/N=C/c3ccc(O)cc3)c2c1C	2	1	22	48*	9
COc1cc(OC)c2c(-c3cccc(-c4cccc(C)c4)c3)cc(=O)oc2c1	/	4	/	26	/
CCOC(=O)C1CCCN(C(=O)COc2ccc(C(C)(C)C)cc2)CC1 (configuration not stated)	/	0	/	4	/
CCOCCCNC(=O)/C(C#N)=C/c1ccc([N+](=O)[O-])o1	0	1	-37	46*	100
CCN1CCN(CCCNC(=O)c2cc3c(s2)-c2ccccc2OC3)CC1	1	/	2	30	2
O=C(O)CCN(CC(=O)c1ccc(Cl)cc1)S(=O)(=O)c1ccc([N+](=O)[O-])cc1	2	5	4	-7	6
Cc1ccsc1/C=N/NC(=O)c1ccc2c(c1)OCCO2	-2	-2	8	34*	-10
O=C(N/N=C\c1ccc(Cl)s1)c1cccs1	1	-2	-2	33*	63
CN(C)c1cccc(CNC(=O)c2csc([C@H]3C[C@H](O)[C@@H](CO)O3)n2)c1	/	-2	/	6	/
COc1ccccc1NC(=O)c1c(NC(=O)CCC(=O)O)sc2c1CCCCC2	0	10	9	31*	-4
